PubChem BioAssay AID1085 (Emory University Molecular Libraries Screening Center, 2008)
Screen size: about 220,000 compounds; about 930 (0.42%) were called active. The list comes from a sample in which actives are over-represented; it also holds similar structures and randomly drawn compounds. A number with no mark means an inactive call. Rule as the data show it: active = inhibition above about 50%; inactive = the rest.

Molecular target: Glycoprotein 42 (Epstein-Barr virus (strain AG876)) (UniProt Q1HVG2)
Sequence (Q1HVG2 whole entry, looked up): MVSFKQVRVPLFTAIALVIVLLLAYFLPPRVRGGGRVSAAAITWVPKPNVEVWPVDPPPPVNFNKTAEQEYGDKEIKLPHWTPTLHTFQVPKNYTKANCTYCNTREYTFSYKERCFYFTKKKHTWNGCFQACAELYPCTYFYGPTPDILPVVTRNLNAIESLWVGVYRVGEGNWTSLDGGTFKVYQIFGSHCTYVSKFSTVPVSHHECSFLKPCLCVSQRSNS
Experiment: EBV glycoprotein 42 binding blockers – biochemical, uHTS, fluorescence polarization, primary screen (AID 1085)
Conditions: Fluorescence polarization binding assay, mP read-out; active compounds read high; tested at 21.74 µM

| Structure (SMILES) | inhibition |
| --- | --- |
| [O-][N+]12CCCCC1CCCC2CO (stereo not drawn) | -12% |
| O=C(Nc1ccc2c(c1)OCCO2)c1ccoc1 | -10.9% |
| Cc1ccc(S(=O)(=O)C(C#N)c2nc3ccccc3nc2N2CCCC2)cc1C (stereo not drawn) | 69.2% (active) |
| C(=N\N1CCN(c2ccccn2)CC1)/C1=C(N2CCOCC2)C(=C/c2ccccc2)/CC1 | 22.4% |
| CC(=O)Nc1ccc(S(=O)(=O)N2CCN(C(=O)c3ccccc3F)CC2)cc1 | -7.73% |
| O=C(Nc1ccc(N2CCN(C(=O)c3ccccc3)CC2)c(Cl)c1)c1ncn[nH]1 | -5.31% |
| O=S(=O)(c1cccc(C(F)(F)F)c1)N1CCN(c2cnccn2)CC1 | -12.8% |
| Brc1ccc(C2=CC(c3ccco3)n3ncnc3N2)cc1 (stereo not drawn) | 105% (active) |
| CN(CCN1CCOCC1)Cc1nc(-c2ccc3c(c2)OCO3)no1 | -2.97% |
| Cc1occc1C(=O)N1CCCc2ccccc21 | -1.51% |
| O=C(Nc1cn(-c2ccccc2)nc1-c1ccccc1)c1ccccc1 | -10.3% |
| CCOC(=O)c1sc(=S)n(-c2cccc(OC)c2)c1N | -17.2% |
| O=C(N/N=C/c1ccco1)c1csc2c1CCCC2 | -15.1% |
| CN(C(=O)COC(=O)c1cc(-c2ccco2)nc2ccccc12)C1CCS(=O)(=O)C1 (stereo not drawn) | 95.4% (active) |
| O=C(O)CS/C(=C\c1ccc(F)cc1)c1nc2ccccc2s1 | -2.63% |
| O=C(Nc1cccnc1)c1ccc(Cl)c([N+](=O)[O-])c1 | -3.95% |
| COc1ccc(-c2nn(C)c(=O)c3ccccc23)cc1CNC(=O)C1CCCCC1 | -11.8% |
| CCCCCC(=O)Nc1ccc(C(=O)N/N=C/c2ccc([N+](=O)[O-])cc2)cc1 | -19.6% |
| CCOC(=O)c1c(NC(=O)CNC2CCCc3ccccc32)sc(C(N)=O)c1C (stereo not drawn) | -9.07% |
| CCOCCCNC(=S)N1CCC(NC(=O)C2CCCCC2)CC1 | -2.69% |
| FC(F)(F)c1ccc(-n2cn[nH]c2=S)cc1 | -0.1% |
| COc1ccc(N(CCC#N)S(=O)(=O)c2ccc(Cl)cc2)cc1 | -7.41% |
| CC1CN(S(=O)(=O)c2ccc(C(=O)Nc3sccc3C(N)=O)cc2)CC(C)O1 (stereo not drawn) | 6.08% |
| N#C/C(=C\C1=C(N2CCOCC2)C(=C\c2ccccc2)/CC1)C(=O)Nc1ccccc1F | 154% (active) |
| C/C(CC(=O)N1CCN(C=O)CC1)=N\NC(=O)c1ccc(Br)cc1 | 8.36% |
| CCNC(=O)CC1C(=O)N(c2ccc(OC)cc2)C(=S)N1CCc1ccncc1 (stereo not drawn) | -17.4% |
| O=C(NCc1ccc2c(c1)OCO2)c1ccc2c(c1)C(=O)N(CC1CCCO1)C2=O (stereo not drawn) | -19.8% |

| Structure (SMILES) | inhibition |
| --- | --- |
| CCN(CC)C(=O)Oc1ccc(Br)cc1C(=O)Nc1ccc(F)c(Cl)c1 | -10.6% |
| CCOC(=O)N/N=C1\CC(C)S(=O)(=O)c2ccc(Cl)cc21 (stereo not drawn) | 0.18% |
| C/C(=N/NC(=O)CN1CCN(S(=O)(=O)c2ccc(Br)cc2)CC1)c1ccncc1 | -10.4% |
| CC(C)(C)c1ccc(/C=C/C(=O)Nc2ncccn2)cc1 | -8.99% |
| CCOC(=O)N1CCN(Cc2nc(Cc3cccc(C(F)(F)F)c3)no2)CC1 | 5.02% |
| CCN(CC)P(=O)(Nc1ccc(SC(F)F)cc1)c1ccc(N(C)C)cc1NC(=O)c1ccco1 (stereo not drawn) | -14.5% |
| CC[N+]1(CC)CC2=Cc3ccccc3CC2C1 (stereo not drawn) | -0.55% |
| COc1ccc([N+](=O)[O-])cc1NC(=O)c1ccc(N(Cc2ccccc2C)S(C)(=O)=O)cc1 | -6.7% |
| CCOC(=O)c1ccc[n+](CC(=O)Nc2ccccc2OC(F)F)c1 | -15.4% |
| CC1=CC(=C(C#N)c2nc3ccccc3s2)C=C(C)N1c1ccc(F)cc1F | 176% (active) |
| O=C(Nc1ccnc(-c2ccncc2)n1)c1cccs1 | -5.75% |
| CCOc1ccc2nc(N3CCCN(C(=O)Nc4ccccc4C)CC3)c(C#N)cc2c1 | 53.8% (active) |
| Cc1sc2nc(CC(N)=O)[nH]c(=O)c2c1-c1ccccc1 | -7.12% |
| O=C(Nc1ccc([N+](=O)[O-])cc1)C1CC12CCC2 (stereo not drawn) | 18.7% |
| CCOCCCN(C(=O)Cn1nnc(-c2ccc(OC)c(OC)c2)n1)C(CC)C(=O)NC1CCCC1 (stereo not drawn) | 2.09% |
| COc1ccc(/C(O)=C2/C(=O)C(=O)N(CC3CCCO3)C2c2ccc(OC)c(OC)c2)cc1 (stereo not drawn) | -16.4% |
| CCOC(=O)/C(C#N)=C/c1ccc(N2CCN(Cc3ccccc3)CC2)cc1 | 128% (active) |
| CCNc1nc(N)nc(-c2cc(Cl)ccc2OC)n1 | -10.6% |
| COC(=O)Cc1nc2ccccc2[nH]1 | -12.7% |
| CCCN1CC=C2C(C#N)=C(N)C(C#N)(C#N)C(c3cc(OC)ccc3OC)C2C1 (stereo not drawn) | 36.5% |
| CC(C)CNC(=O)COC(=O)c1ccccc1OCC(=O)Nc1ccc(Br)cc1 | -2.14% |
| CC1=C(C(=O)OCc2ccccc2)C(c2ccco2)n2ncnc2N1 (stereo not drawn) | 4.92% |
| COC(=O)c1sccc1NN1C(=O)c2ccccc2C1=O | -6.24% |
| Brc1ccc(-c2csc(N/N=C/c3cccnc3)n2)cc1 | 2.77% |
| O=C(O)COc1ccc(-c2nccc(-c3cccs3)n2)cc1 | 50.4% (active) |
| COc1ccc(C2C=C(c3ccc(Br)cc3)Nc3nc(NS(C)(=O)=O)nn32)cc1 (stereo not drawn) | 80.6% (active) |
